Among the data in PubChem BioAssay (NCATS) are Potency and outcome values, retold here.

Test [1] in a line: OV-KATE Cancer Cell Toxicity qHTS against the NCATS CANVASS Library (AID 1347345). The method, boiled down: (§1)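 Bortezomib titration and single-dose wells served as plate controls. Test compounds, 11 points, acted on 1000 cells/well for 72 h at 37 degrees C; CellTiter-Glo luminescence quantified remaining viable cells.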
Test [2] in a line: HPAF-II Cancer Cell Toxicity qHTS against the NCATS CANVASS Library (AID 1347346). Further: nearly all actives have a fitted effect of over 55% in size. Further: potency means the concentration at half of the fitted maximal effect. In a few lines: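 Using 1000 HPAF-II cells per well, we titrated compounds over 11 concentrations for 72 h at 37 degrees C/5% CO2, with bortezomib as control. Cell survival was quantified by CellTiter-Glo luminescence.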
A short description of test [3]: UWB1.289 Cancer Cell Toxicity qHTS against the NCATS CANVASS Library (AID 1347347). Further: nearly all actives have a fitted effect of over 60% in size. Further: potency means the concentration at half of the fitted maximal effect. The method, boiled down: as §1
(In general: In qHTS, concentration-response curves come from the screen itself.)

The nature of test [4]: OV-SAHO Cancer Cell Toxicity qHTS against the NCATS CANVASS Library (AID 1347348). Further: series mostly up to about 38 µM; nearly all actives have a fitted effect of over 55% in size. In a few lines: as §1
Test [5] can be described thus: SW1088 Cancer Cell Toxicity qHTS against the NCATS CANVASS Library (AID 1347350). Further: nearly all actives have a fitted effect of over 75% in size. In a few lines:
as §1

The nature of test [6]: U-118MG Cancer Cell Toxicity qHTS against the NCATS CANVASS Library (AID 1347351). In a few lines:
as §1

The nature of test [7]: COV-362 Cancer Cell Toxicity qHTS against the NCATS CANVASS Library (AID 1347352). Further: series mostly up to about 38 µM. In a few lines: (§2)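 Using an ATP-based luminescent reagent after three days of treatment, toxicity is scored across an eleven-concentration range in wells holding 1000 cells each.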
Test [8] in a line: UWB1.289-WTBRCA1 Cancer Cell Toxicity qHTS against the NCATS CANVASS Library (AID 1347354). The method, boiled down: as §2
A short description of test [9]: HPAF-II 12hr Apoptosis Induction qHTS against the NCATS CANVASS Library (AID 1347358). The method, boiled down: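 Twelve-hour compound exposure of HPAF-II cells in DMEM with 10% FBS, then luminescent Caspase-Glo 3/7 detection after 15 min at room temperature; doxorubicin control.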
Test [10] is described as follows: HEK293 12hr Apoptosis Induction qHTS against the NCATS CANVASS Library (AID 1347361). In a few lines:
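500 HEK293 cells/well; cpds pin-transferred, 11-pt conc series; 12 h, 37 degrees C/5% CO2; Caspase-Glo 3/7 added, 15 min RT dark; luminescence.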

Test [11] can be described thus: KB-8-5-11 Cancer Cell Toxicity qHTS against the NCATS CANVASS Library (AID 1347364). Further: nearly all actives have a fitted effect of over 75% in size. The method, boiled down:
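Luminescent ATP signal (CellTiter-Glo, 10 min at room temperature) measured cell survival of KB-8-5-11 after 72 hr compound treatment. For confirmation, the cells were also grown with 1uM tariquidar.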

Test [12] is described as follows: qHTS for Hypoxia signaling pathway (HIF-1) agonists against the NCATS CANVASS Library (AID 1347375). In a few lines:
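An HRE-beta-lactamase ME-180 line is exposed for 17 h to an 11-point compound series, then read by CCF4-AM FRET. Cytotoxicity is measured in parallel in the same wells with CellTiter-Glo, and autofluorescence is checked separately.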

Test [13] in a line: qHTS assay for small molecule disruptors of mitochondrial membrane potential screened against the NCATS CANVASS Library (AID 1347389). Further: series mostly up to about 46 µM; nearly all actives have a fitted effect of over 60% in size. In a few lines: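 Cells (HepG2) seeded the day before received compound or DMSO for 1 hr, then Mito-MPS dye for 30 min at 37C; emission at 590 nm over 535 nm gave the polarization signal.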
Test [14] in a line: Secretion counterscreen for inhibitors of the SERCaMP assay screened against the NCATS CANVASS Library (AID 1347390).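 Further: light from luciferase secreted into medium read as a measure of general secretion; series mostly up to about 77 µM.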 In a few lines:
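Luminescence from constitutively secreted GLuc in SH-SY5Y-GLuc STOP cells, read after coelenterazine addition, served as read-out. Compounds tested 0.001 - 77 uM for 20 h at 37C; Brefeldin A as positive control.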
For orientation: A counterscreen serves to expose hits that act by an unwanted route or on another target.

Test [15] in a line: qHTS for activators of Nrf2/ARE signaling pathway screened against the NCATS CANVASS Library (AID 1347391). Further: nearly all actives have a fitted effect of over 60% in size. The method, boiled down:
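Activation of Nrf2/ARE was scored in ARE-bla HepG2 cells after 16 h compound exposure using CCF4 beta-lactamase fluorescence ratio readings.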

Test [16] can be described thus: qHTS for inhibitors of ER calcium dysfunction: SERCaMP assay screened against the NCATS CANVASS Library (AID 1347393).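 Further: series mostly up to about 77 µM; lower secreted reporter signal means inhibitor of ER calcium depletion; nearly all actives have a fitted effect of over 40% in size.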 The method, boiled down:
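SH-SY5Y GLuc-SERCaMP, 1000 cells/well, 4 h attach; cpd 16 h, 37C/5% CO2; thapsigargin (added as 6x 600 nM) 4 h; coelenterazine; luminescence. Reduced reporter release = ER Ca stabilization.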

Test [17] can be described thus: qHTS for inhibitors of Wild type Zika virus screened against the NCATS CANVASS Library (AID 1347396).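 Further: ATP luminescence of surviving cells so rescue from viral cell killing; series mostly up to about 46 µM.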 In a few lines:
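Protection against wild-type Zika cytopathic effect is measured in African green monkey Vero 766 cells exposed to an 11-point compound series. Surviving cells are quantified by CellTiter Glo luminescence after 72 h.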

Test [18] can be described thus: Redox Reaction Profiling qHTS: Assay Interference Panel against the NCATS CANVASS Library (AID 1347401). In a few lines: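 Fluorescence read-out (525 nm excitation, 598 nm emission) at time zero and after 15 min in the dark tracked resorufin formation. Mix: 5 uM resazurin, 200 uM DTT, HEPES pH 7.3 buffer with NaCl.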
A short description of test [19]: qHTS for activators of dead-cell proteases activity screened against the NCATS CANVASS Library (AID 1347392).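 Further: luminescence from protease leaking out of membrane-damaged cells cleaving impermeant substrate; rising signal means more cytotoxicity.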 The method, boiled down: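 HepG2, 2000 cells/well, 18 h attach; cpd 11-pt, 5 h 37C 5% CO2; CytoTox-Glo (AAF-aminoluciferin) 15 min RT; luminescence read.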
Test [20] is described as follows: qHTS for Antimalaria activity screened against the NCATS CANVASS Library (AID 1347380).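 Further: Plasmodium falciparum strain Dd2 asexual parasites grown in red blood cells; series mostly up to about 29 µM; nearly all actives have a fitted effect of over 40% in size.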 The method, boiled down: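 Measures proliferation or cytotoxicity against Dd2 blood stages in 72 h cultures, 11-point qHTS dosing, with SYBR Green fluorescence as read-out; dihydroartemisinin titration served as control.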

Records with an inconclusive call do not appear. Calls of active or inactive are those of the source. The call rests on the fitted dose curve; in most records, active means well fitted curve in the direction sought with a large enough effect; inconclusive means small, poorly fitted or top-dose-only effect, or another doubt; inactive means no such curve, though single readings can be large; an effect the other way counts as inactive or inconclusive.

Take `CC(C)=CCC[C@]1(C)[C@H]2CC(=O)[C@@]3(CO3)[C@@H]1C2`: the Potency result in test [1], in [2], in [3], in [4], in [5] and in test [6] was “inactive” each time. For the same molecule, the Potency entry in test [7], in [8], in test [9], in [11], in test [13] and in test [14] was “inactive” each time. The Potency entry in [15], in test [16] and in test [18] was “inactive” in each case. In addition, the result in test [10], in test [12] and in test [17] was inactive.

As for `O=Cc1ccc2n1C[C@]1(OC2)O[C@H](CO)[C@@H](O)[C@@H]1O`, the Potency entry in test [1], in test [2], in [3], in [4], in [5] and in [6] was “inactive” in each case. Besides, the Potency result in test [7], in [8], in test [9], in test [11], in test [13] and in [14] was “inactive” each time. Besides, the Potency entry in test [15], in test [19], in test [16] and in test [18] was “inactive” in each case. Also, the outcome in test [12] and in [17] was inactive.

`O=Cc1ccc2n1C[C@]1(C[C@H](O)[C@@H](CO)O1)OC2`: the Potency entry in test [1], in test [2], in test [3], in test [4], in test [5] and in test [6] was “inactive” throughout. Further, the Potency result in [7], in test [8], in [9], in test [11], in test [20] and in test [13] was “inactive” in each case. Further, the Potency result in test [14], in test [15], in test [19] and in test [16] was “inactive” each time. In addition, the molecule was classed as inactive in test [10] and in test [17].

With `COc1ccc(-c2oc3cc(OC)cc(OC)c3c(=O)c2O)cc1`, the Potency entry in test [1], in [2], in test [4], in [6], in test [7] and in test [8] was “inactive” throughout. The Potency entry in test [9], in test [13], in test [15], in test [19] and in [18] was “inactive” in each case. The Potency in test [3] was 18.8 µM (active). For the same molecule, the molecule was classed as inactive in test [17].

Regarding `CCC(C)=C1OC(=O)[C@H](C)[C@H](O)[C@H](Cc2cccnc2)NC(=O)C(NC(=O)c2ncccc2O)C(C)OC1=O` (stereo partly specified), the Potency result in test [1], in test [2], in [3], in test [4], in test [5] and in test [6] was “inactive” in each case. The Potency entry in test [7], in test [8], in test [9], in test [11], in test [20] and in [13] was “inactive” each time. The Potency entry in test [14], in test [15], in test [19] and in test [18] was “inactive” each time. In addition, the outcome in test [10] and in test [17] was inactive.

With `C=CC(C)(C)C(=O)[C@@H](C)[C@@H]1CC[C@@](C)(C=C)O1`, the Potency entry in [1], in [2], in test [3], in test [4], in [5] and in test [6] was “inactive” in each case. Moreover, the Potency entry in test [7], in test [8], in test [11], in test [20], in [13] and in test [14] was “inactive” in each case. Also, the Potency result in test [15], in [16] and in test [18] was “inactive” throughout. Moreover, the result in test [10], in test [12] and in test [17] was inactive.

On to `C=C1C[C@]23C=CC(=O)[C@@](C)(CCCC(C)C(=O)N[C@@H](CO)C(=O)O)[C@@H]2C[C@@H]1CC3` (stereo partly specified), for which the Potency entry in [1], in test [2], in test [3], in test [4], in [5] and in test [7] was “inactive” throughout. The Potency result in [8], in test [9], in test [11], in test [20], in test [13] and in [14] was “inactive” throughout. Besides, the Potency entry in test [15] and in [16] was “inactive” throughout. For the same molecule, the molecule was called inactive in [10] and in test [17].

Regarding `C[C@@]12CCC[C@@](C)(C(=O)OP(=O)(O)OC[C@H]3O[C@@H](n4cnc5c(N)ncnc54)[C@H](O)[C@@H]3O)[C@H]1C[C@@H](O)[C@@]13C[C@@H](CC[C@@H]21)[C@](C)(O)C3`, the Potency entry in test [1], in test [3], in test [4], in [5], in test [6] and in [7] was “inactive” each time. Besides, the Potency entry in [9], in test [11], in test [20], in test [13], in [14] and in [15] was “inactive” in each case. Also, the Potency result in test [16] was “inactive”. Besides, in test [2], the Potency was 4.73 µM (active). In addition, in test [17], the call was inactive.

For `CC[C@@H]1C[C@@]2(CC)OC(=O)[C@@]3(CC)[C@H](CC)[C@@H]1[C@@H]23`, the Potency result in test [1], in test [2], in [3], in test [4], in test [5] and in test [6] was “inactive” in each case. The Potency entry in test [7], in test [8], in [9], in [11], in [13] and in test [15] was “inactive” in each case. For the same molecule, the Potency entry in test [19], in test [16] and in test [18] was “inactive” in each case. In addition, the molecule was classed as inactive in test [12] and in [17].
